Measurements reported in PubChem BioAssay.
Calls of active or inactive are those of the source.

Assays:
[1] = system: Human papillomavirus type 1a protein E7 (residues 44-93); assay: HPV1a E7 fragment binders on microarrays, primary screen, biochemical, small-molecule microarray, residues 44-93, 635 nm fluorescence (AID 1108); conditions: small-molecule microarray binding, fluorescence 635 nm; higher = more signal;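 also: E7 fragment applied at 1 µg/mL in TBST for 1 h at 4 C; score combines spot fluorescence with its signal to noise ratio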
[2] = modulators of HCV replicon luciferase signal, primary screen, HCV replication inhibitor project, Huh7 cells, luciferase reporter (AID 1109); conditions: 48 h, higher = more signal;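 also: huh7 hepatoma cells harbouring a luciferase neomycin HCV replicon reporter; luciferase luminescence as measure of HCV replicon replication; test concentration not given here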
[3] = target: Left-right determination factor 2 (Homo sapiens) (UniProt O00292); assay: LEFTY2 binders on small-molecule microarrays, primary screen, biochemical, small-molecule microarray, 635 nm fluorescence scan (AID 1110); conditions: LEFTY2 binding, higher = more signal
Left-right determination factor 2 (Homo sapiens), sequence (O00292 whole entry, looked up): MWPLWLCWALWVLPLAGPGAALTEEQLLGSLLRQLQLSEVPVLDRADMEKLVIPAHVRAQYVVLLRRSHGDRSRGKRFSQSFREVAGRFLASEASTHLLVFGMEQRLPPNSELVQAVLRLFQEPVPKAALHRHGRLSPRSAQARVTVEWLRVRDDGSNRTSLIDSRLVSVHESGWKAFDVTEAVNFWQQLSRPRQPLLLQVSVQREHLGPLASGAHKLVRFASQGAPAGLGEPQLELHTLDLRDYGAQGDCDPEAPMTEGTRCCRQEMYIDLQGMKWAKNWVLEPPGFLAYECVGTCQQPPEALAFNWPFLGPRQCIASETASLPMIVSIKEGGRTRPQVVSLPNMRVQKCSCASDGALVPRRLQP

[4] = target: Calmodulin-1 (Homo sapiens) (UniProt P0DP23); assay: CALM1 binders on microarrays, EGTA buffer, profiling panel, biochemical, small-molecule microarray, Cy5-labelled CALM1 (AID 1111); conditions: Cy5-CALM1 binding fluorescence, higher = more signal;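 also: labelled calmodulin applied in Tris saline Tween buffer holding calcium plus EGTA and DTT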
[5] = target: Calmodulin-1 (Homo sapiens) (UniProt P0DP23); assay: calcium-bound CALM1 binders on microarrays, profiling panel, artefact control for SMM control-protein annotation, biochemical, small-molecule microarray, Cy5-labelled CALM1, plus calcium (AID 1112); conditions: Cy5-CALM1 binding fluorescence, higher = more signal;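 also: score merges spot fluorescence with signal to noise from triplicate slides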
[6] = small-molecule microarray binders of probe aWnt5a, primary screen, biochemical, biotinylated probe, 635/667 nm fluorescence (AID 1113); conditions: higher = more signal;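 also: score merges 667 nm fluorescence intensity with signal-to-noise per printed feature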
[7] = small-molecule microarray binders of probe aShh, primary screen, biochemical, biotinylated probe, 635/667 nm fluorescence (AID 1114); conditions: higher = more signal;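 also: probe is biotin-labelled aShh protein from a stem cell growth factor screen; measures binding of labelled protein to compounds printed on the slide; score merges feature fluorescence at 667 nm with signal-to-noise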
[8] = small-molecule microarray binders of probe aNog, primary screen, biochemical, biotinylated probe, 635/667 nm fluorescence (AID 1115); conditions: higher = more signal;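 also: probe is biotinylated aNog protein used at 0.15 µg/mL for 1 h at 4 C; z-score combines 667 nm fluorescence of each spot with its signal to noise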
[9] = target: Torsin-1A-interacting protein 1 (Homo sapiens) (UniProt Q5JTV8); assay: LAP1 binders from COS7 cell lysate, primary screen, small-molecule microarray, 635/667 nm fluorescence (AID 1116); conditions: COS7-hLAP1 lysate binding, 635 nm fluorescence, higher = more signal
Torsin-1A-interacting protein 1 (Homo sapiens), sequence (Q5JTV8 whole entry, looked up): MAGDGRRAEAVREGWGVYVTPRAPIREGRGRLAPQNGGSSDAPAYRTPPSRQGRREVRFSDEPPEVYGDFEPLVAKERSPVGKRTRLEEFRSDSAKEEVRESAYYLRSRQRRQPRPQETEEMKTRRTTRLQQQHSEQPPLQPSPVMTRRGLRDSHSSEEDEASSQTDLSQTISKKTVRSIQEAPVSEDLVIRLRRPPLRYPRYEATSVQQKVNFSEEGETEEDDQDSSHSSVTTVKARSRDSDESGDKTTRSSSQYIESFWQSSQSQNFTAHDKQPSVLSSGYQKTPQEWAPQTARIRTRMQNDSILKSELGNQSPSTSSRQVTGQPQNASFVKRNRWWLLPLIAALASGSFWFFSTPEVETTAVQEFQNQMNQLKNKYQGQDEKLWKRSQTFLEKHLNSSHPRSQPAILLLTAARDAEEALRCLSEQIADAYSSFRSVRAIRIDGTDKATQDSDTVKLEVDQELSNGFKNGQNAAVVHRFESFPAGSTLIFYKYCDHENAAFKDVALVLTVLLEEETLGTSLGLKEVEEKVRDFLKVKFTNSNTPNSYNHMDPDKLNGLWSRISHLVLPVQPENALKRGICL

[10] = target: Alpha-bungarotoxin (Bungarus multicinctus) (UniProt P60615); assay: alpha-bungarotoxin binders on microarray, profiling panel, artefact control for SMM control protein annotation, biochemical, small-molecule microarray, Alexa647 label, 635/667 nm fluorescence (AID 1117); conditions: alpha-BTX-A647 binding fluorescence, higher = more signal
Alpha-bungarotoxin (Bungarus multicinctus), sequence (P60615 whole entry, looked up): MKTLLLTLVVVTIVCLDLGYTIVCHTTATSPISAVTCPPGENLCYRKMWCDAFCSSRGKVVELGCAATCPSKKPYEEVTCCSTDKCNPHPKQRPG

Albumin (Bos taurus) = Albumin (Bos taurus) (UniProt P02769); assay: bovine serum albumin binders on microarray, profiling panel, artefact control for SMM control protein annotation, biochemical, small-molecule microarray, Alexa647 label, 635/667 nm fluorescence (AID 1118); conditions: BSA-A647 binding, fluorescence 635 nm, higher = more signal;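 also: score merges 667 nm emission intensity and signal-to-noise per printed compound spot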
Albumin (Bos taurus), sequence (P02769 whole entry, looked up): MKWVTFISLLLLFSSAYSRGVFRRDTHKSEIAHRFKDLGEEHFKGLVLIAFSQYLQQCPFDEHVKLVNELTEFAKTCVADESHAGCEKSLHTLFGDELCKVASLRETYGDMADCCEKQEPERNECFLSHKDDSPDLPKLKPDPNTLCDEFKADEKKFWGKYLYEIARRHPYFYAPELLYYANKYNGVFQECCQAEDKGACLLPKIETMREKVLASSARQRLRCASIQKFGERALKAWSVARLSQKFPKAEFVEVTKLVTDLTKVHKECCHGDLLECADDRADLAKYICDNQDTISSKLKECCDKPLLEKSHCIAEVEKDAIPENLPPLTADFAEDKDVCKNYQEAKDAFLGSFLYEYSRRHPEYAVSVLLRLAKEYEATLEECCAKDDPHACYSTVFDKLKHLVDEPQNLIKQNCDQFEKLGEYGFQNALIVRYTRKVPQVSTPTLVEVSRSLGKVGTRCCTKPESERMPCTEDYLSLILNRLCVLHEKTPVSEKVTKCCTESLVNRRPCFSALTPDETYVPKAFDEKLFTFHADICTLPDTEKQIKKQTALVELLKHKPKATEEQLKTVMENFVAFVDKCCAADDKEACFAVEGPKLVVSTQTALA

[11] = small-molecule microarray binders of probe aXIP, primary screen, biochemical, NeuroSMM set, 635/667 nm fluorescence (AID 1119); conditions: higher = more signal, called active from +8 up or from −8 down;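 also: probe is the protein aXip251-270 applied at 1 µg/mL to compound-printed slides; binding of probe to printed compounds measured as 667 nm fluorescence plus signal to noise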
[12] = small-molecule binders of probe aNOTCH3, primary screen, biochemical, small-molecule microarray, 635/667 nm fluorescence (AID 1120); conditions: higher = more signal;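 also: probe is a biotin-tagged antibody raised against NOTCH3 rather than NOTCH3 protein; score merges spot fluorescence near 667 nm with spot signal to noise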
[13] = small-molecule binders of probe aNOTCH2, primary screen, biochemical, small-molecule microarray, 635/667 nm fluorescence (AID 1121); conditions: higher = more signal;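 also: score merges feature fluorescence read at 667 nm with its signal to noise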
[14] = target: Carbonic anhydrase 2 (Homo sapiens) (UniProt P00918); assay: CAII small-molecule binders, profiling panel, biochemical, small-molecule microarray, Alexa647-labelled CAII (AID 1122); conditions: CAII-A647 binding fluorescence, higher = more signal
[15] = COS7 lysate on small-molecule microarray, probe aHis, 635 nm (AID 1123); conditions: COS7 cell lysate, fluorescence, higher = more signal;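 also: z-score combines 667nm fluorescence intensity with signal-to-noise per printed compound spot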
[16] = compound binding in COS7 lysate, probe aLAP1, primary screen, cell lysate, small-molecule microarray (AID 1124); conditions: probe aLAP1, fluorescence, higher = more signal;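 also: lysate comes from COS7 cells expressing LAP1 and is applied at 0.3 µg/mL; score merges spot fluorescence near 667 nm with signal-to-noise over triplicate slides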
Sam68 (KHDRBS1) = assay: Sam68 small-molecule binders, primary screen, biochemical, small-molecule microarray, 635 nm fluorescence (AID 1125); conditions: small-molecule microarray binding, higher = more signal;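 also: score merges 667 nm channel intensity with signal to noise over triplicate slides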
[17] = system: Chordin-like protein 2 (CHRDL2); assay: CHRDL2 small-molecule binders, primary screen, biochemical, small-molecule microarray, 635 nm fluorescence (AID 1126); conditions: small-molecule microarray binding, fluorescence 635 nm; higher = more signal;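 also: printed compound slides probed with Chrdl2 protein at 4 µg/mL for 1 h at 4 C; score merges 667 nm emission intensity with signal to noise over three replicate slides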
[18] = target: Concanavalin-A (Canavalia ensiformis) (UniProt P02866); assay: ConA small-molecule binders, primary screen, artefact control for SMM control protein annotation, biochemical, small-molecule microarray, Alexa647 label, 635 nm (AID 1127); conditions: ConA-A647 binding fluorescence, higher = more signal;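 also: z combines 667 nm emission intensity with signal-to-noise across three replicate slides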
Concanavalin-A (Canavalia ensiformis), sequence (P02866 whole entry, looked up): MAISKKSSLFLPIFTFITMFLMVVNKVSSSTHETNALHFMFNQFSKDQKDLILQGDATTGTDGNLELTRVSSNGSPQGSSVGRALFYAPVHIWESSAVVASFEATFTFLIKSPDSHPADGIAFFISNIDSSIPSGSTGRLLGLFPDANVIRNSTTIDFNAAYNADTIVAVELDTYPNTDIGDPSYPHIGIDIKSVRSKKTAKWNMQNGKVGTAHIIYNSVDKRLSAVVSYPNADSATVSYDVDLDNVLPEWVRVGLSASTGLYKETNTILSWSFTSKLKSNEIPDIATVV

SMILES | composite z-score [1] | z-score [2] | composite z-score [3] | composite z-score [4] | composite z-score [5] | composite z-score [6] | composite z-score [7] | composite z-score [8] | composite z-score [9] | composite z-score [10] | composite z-score (Albumin (Bos taurus)) | composite Z-score [11] | composite z-score [12] | composite z-score [13] | composite z-score [14] | composite z-score [15] | composite z-score [16] | composite z-score (Sam68 (KHDRBS1)) | composite z-score [17] | composite z-score [18]
Cc1ccc(S[C@]2(C(=O)NCc3ccccc3)CC(=O)N(Cc3ccccc3C(F)(F)F)[C@@H]2c2ccc(CO)cc2)cc1 | -0.0905 | -1.46 | -1.86 | -0.488 | 0.272 | -0.0778 | -0.221 | 0.381 | 0.328 | -0.191 | -0.17 | 0.131 (inactive) | -0.413 | 0.0022 | -0.333 | 0.397 | -0.618 | 0.199 | -1.77 | -0.586
C=CCC(OC(C)=O)[C@@H]1[C@@H](N(Cc2cccc3ccccc23)C(=O)Cc2ccc(OC)cc2)c2cc(OCCCO)ccc2N1C(=O)Cc1ccc2ccccc2c1 (stereo not given in full) | 0.415 | 0.24 | -0.102 | 0.0895 | 0.316 | -0.216 | -0.138 | -0.308 | -0.0234 | 0.14 | -0.0328 | 0.181 (inactive) | -0.0584 | -0.159 | 0.0435 | 1.17 | 0.078 | -0.0489 | 0.116 | -0.154
O=C1O[C@H](c2ccccc2)[C@H](c2ccccc2)N2[C@H]1[C@@H](C(=O)O)[C@]1(C(=O)Nc3ccc(C#CCCO)cc31)[C@H]2c1ccc(OCCO)cc1 | 1.12 | -0.534 | 0.453 | 1.05 | 0.532 | -0.0472 | -0.0769 | 0.133 | 1.65 | 2.47 | 0.316 | 0.0388 (inactive) | 0.0026 | 0.015 | 0.596 | 2.2 | 1.38 | 1.08 | 1.11 | 0.891
